# Results: PubChem BioAssay AID485313 (National Center for Advancing Translational Sciences (NCATS), 2010)
# The whole screen tested about 320,000 compounds, of which about 7,600 (2.4%) were called active. Roughly 3% stayed inconclusive and do not appear here. Calls follow the shape of the dose curve; as a rule, active = well fitted activation curve with a large enough effect; inconclusive = small, poorly fitted or top-dose-only effect; inactive = no such curve, though single readings can be large or run the other way. Many of the other results were omitted from the sample, so actives are more common in it than they were.
# Test: qHTS Assay for NPC1 Promoter Activators; also: nearly all actives have a fitted effect of over 60% in size; as to activation: % of control where 0% means no effect
# Conditions: Huh7 NPC1 promoter luciferase reporter, 24 h; series mostly up to 9.22 µM; activation: at the top concentration
# Excerpt: NIH Chemical Genomics Center [NCGC] NIH Molecular Libraries Probe Production centers Network [MLPCN] MLPCN Grant: MH089375-01A1 Assay Submitter (PI): Yiannis A. Ioannou NCGC Assay Overview: Niemann Pick Type C (NPC) is a rare neurodegenerative lipidosis that is characterized by lipid storage in the endosomal/lysosomal system. Treatment modalities for this devastating disease are currently non-existent due to the severe obstacles associated with accessing the central nervous system with proteins or genes. The majority of mutations causing NPC disease are missense mutations that are distributed throughout the length of the NPC1 protein, with the most prevalent being the I1061T allele. Although NPC1 mutant proteins may be functional, they are typically trapped in the ER due to misfolding. […] We have developed and optimized a cell based luciferase reporter assay in 1536 well format for the identification of up-regulators of the mutant NPC1 promoter.
# The NPC1 promoter is cloned in front of the luciferase reporter gene, therefore NPC promoter activation results in luciferase expression. Frozen stock of the NPC1 promoter transfected Huh7 cells were obtained from the laboratory of Dr. Yiannis Ioannou (The Mount Sinai School of Medicine, New York, NY). Cells were propagated and maintained at NCGC in medium containing RPMI-1640 supplemented with 10% FBS, 2mM L-glutamine, and 50ug/ml penicillin/streptomycin. Cells were harvested in and plated for assays in OP-MEM I reduced-serum medium supplemented with 10% FBS. The Amplite luciferase reporter gene assay kit was purchased from ABD Bioquest and prepared/stored according to manufacturers recommendations. qHTS Assay Setup: 1.#Dispensed 5ul of Huh7 cells stably expressing NPC1-luciferase at a density of 1500 cells per well 1536-well plates. 2.#Incubate cells at 37C, 5% CO2, and 95% humidity for 2 hours. 3.#Transferred 23nl per well of compound in DMSO solution. 4.#Incubated at 37C, 5% CO2, and 95% humidity for 24 hours. 5.#Dispensed 3ul per well of Amplite reagent(ABD Bioquest) per well. 6.#Incubate at ambient for 10 minutes. 7.#Read using the luminescence protocol on the ViewLux plate reader (Perkin Elmer).
# Potency is read from the fitted curve at half-maximal effect.
Compound,activation,Potency
CC(OC(=O)/C=C/c1ccccc1)C(=O)Nc1ccc(C(N)=O)cc1 (centres undefined),-2.06% (inactive),
CCC(C)NC(=O)c1ccc(NC(=O)CC2SC(N3CCCCC3)=NC2=O)cc1 (centres undefined),-7.63% (inactive),
O=C(NC1CCCCCC1)C1CCN(C(=O)c2ccc(Cl)cc2)CC1,-1.36% (inactive),
CC(C)CN(C(=O)CSc1ncnc2sccc12)C1CCS(=O)(=O)C1 (centres undefined),-2.91% (inactive),
O=C(NC1=NCCS1)[C@H](Cc1ccccc1)N1C(=O)c2ccccc2C1=O,1.18% (inactive),
CC(=O)Nc1cccc(-c2csc(Nc3cccc(C)n3)n2)c1,,708 nM (active)
Cc1csc(NC(=O)C2CCN(S(=O)(=O)c3ccccc3)CC2)n1,-2.06% (inactive),
CC(C)n1c(COc2ccccc2)nc2ccccc21,5.01% (inactive),
Cc1nnc(C)n1/N=C/c1ccc(C(C)C)cc1,0.602% (inactive),
Cc1cccc(NC(=O)CSCC(=O)Nc2nnc(C3CC3)s2)c1,-1.19% (inactive),
CCCC(=O)N=c1sc2cccc(F)c2n1C,3.63% (inactive),
S=C1NC(c2ccccc2)=NCN1c1ccc(Br)cc1,11.1% (inactive),
Nc1cc(N)nc(SCC(=O)Nc2cccc(S(=O)(=O)N3CCCCC3)c2)n1,0.484% (inactive),
O=C(O)C1CCN(C(=O)OCc2ccccc2)CC1,,2000 nM (active)
CCN(CC)C(=O)c1sc2nc(-c3ccccc3)ccc2c1N,,1580 nM (active)
CSc1ncccc1C(=O)Nc1nc2ccc(F)cc2s1,,126 nM (active)
O=S(=O)(Nc1ccc(Cl)cn1)c1cnc(Cl)c(Br)c1,-2.47% (inactive),
C=CCN1C(=O)C(Cc2cccc(Cl)c2)S/C1=N/N=C/c1ccco1 (centres undefined),-2.22% (inactive),
COc1ccccc1C(=O)NCCC(=O)NC1=NCCS1,-0.651% (inactive),
COc1ccc(NC(=O)c2ccc(OC)cc2)cc1,,1780 nM (active)
Nc1c(N(Cc2ccco2)C(=O)c2cccc(F)c2)c(=O)[nH]c(=O)n1Cc1ccccc1,1.11% (inactive),
CCC1(C)CC(=O)NC1=O (centres undefined),0.774% [at 46.1 µM] (inactive),
O=C(O)Cc1sc(-c2ccccc2)nc1-c1cccs1,0.359% (inactive),
COC(=O)c1ccc(NCC(=O)N2CCCCCC2)cc1,27.8% (inactive),
Cc1cc(C)cc(NC(=O)c2cccc(NC(=O)C3C4CC5OC(=O)C3C5C4)c2)c1 (centres undefined),0.703% (inactive),
CCOCCn1[nH]c2ccccc2c1=O,8.92% (inactive),
COc1ccc(CNC(=O)COC(=O)c2ccc(C)c(S(=O)(=O)N3CCOCC3)c2)cc1OC,-1.27% (inactive),
C/C(=N\NC(=S)Nc1ccc(C)cc1)c1cc2ccccc2o1,-1.99% (inactive),
COc1ccc2nc(NC(=O)NC3CCCCC3)sc2c1,,3160 nM (active)
